HT1080NT lethal: kills 2HG-producing HT-1080-NT fibrosarcoma cells. HT-1080-NT fibrosarcoma viability, CellTiter-Glo ATP luminescence, 48 h. hit rate 1.6% among 360,000. Potency, µM (highest dose often 46.1 µM), for inactives: at the highest dose activity, negative = less viability, hits mostly cytotoxic;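 also: NT is the 2HG producing partner of a matched IDH1 knockdown line; 0% = DMSO-treated cells and -100% = media-only wells without cells; nearly all actives have a fitted effect of over 55% in size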
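Viability by CellTiter-Glo luminescence after 48 h compound exposure at 37C of HT-1080-NT cells (750/well, RPMI, 5% FBS). % activity scaled between DMSO wells and medium-only wells, then curve-fitted and categorized by curve class.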
KB-V1 cytotox: kills drug-selected multidrug resistant KB-V1 cells; KB-V1 MDR cells viability, CellTiter-Glo, 72 h; Potency, µM (series often up to 46.1 µM), actives largely listed as cytotoxic; hit rate 3.4% among 400,000; also: nearly all actives have a fitted effect of over 60% in size
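Potencies derive from concentration-effect curves fitted to normalized luminescence (CellTiter-Glo) of KB-V1 cells treated for 72 h at 37 degrees C in phenol-red-free DMEM containing 10% FBS.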
KB-3-1 tox: KB-3-1 parental cell cytotoxicity. KB-3-1 viability, CellTiter-Glo ATP luminescence, 72 h. Potency, µM (series often up to 46.1 µM), hits mostly cytotoxic. hit rate 1.4% among 400,000; also: nearly all actives have a fitted effect of over 60% in size
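72 h, 37 °C compound treatment of KB-3-1 parental cells; CellTiter-Glo added, 10 min, luminescence read. Data corrected against DMSO-only plates and normalized before curve fitting.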
TDP1 cell noCPT: qHTS for Inhibitors of human tyrosyl-DNA phosphodiesterase 1 (TDP1): qHTS in cells in absence of CPT | DT40 Tdp1-/- hTDP1 cells, no CPT, ATP luminescence, 48 h | Potency, µM (titrated, usually from 46.2 µM), inactives show top-dose activity change, negative = growth inhibition, hits mostly inhibitors | hit rate 15% among 420,000 | AID 686978, 2013; also: nearly all actives have a fitted effect of over 55% in size
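A cellular qHTS used chicken DT40 cells lacking endogenous Tdp1 but carrying stably transfected human TDP1. Compounds were applied without camptothecin, and cell growth kinetics were judged by ATP-dependent luminescence after ≥48 hr.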
TDP1 cell CPT: DT40-hTDP1 cell growth loss with CPT; hit rate 12% among 420,000; chicken DT40 Tdp1-/-;hTDP1 cells + 20 nM CPT, ATP luminescence, 48 h; Potency, µM (series often up to 46.2 µM), for the others: at the highest dose activity change, negative = growth inhibition, actives largely listed as inhibitors; also: nearly all actives have a fitted effect of over 55% in size
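Chicken DT40 Tdp1-/- cells stably complemented with human TDP1 were seeded at 400 cells/well in medium containing 20 nM camptothecin, exposed to pin-transferred compounds, and grown at 37 °C for at least 48 hr. Viability was read as ATP luminescence.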
HT1080 IDH1KD tx: kills HT-1080 cells with IDH1 knockdown. HT-1080 IDH1 knockdown viability, ATP luminescence, 48 h. hit rate 2% among 360,000. Potency, µM (top dose mostly 46.1 µM), without a hit: at the highest dose activity, negative = toxicity, actives largely listed as cytotoxic;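 also: 0% = DMSO wells and -100% = cell-free medium wells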
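In this qHTS, HT-1080 cells depleted of IDH1 are exposed for 48 h at 37 °C to compound titrations. Toxicity is scored from CellTiter-Glo luminescence, with DMSO as full viability and medium alone as none.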
Active calls of the source: *; i = inactive; ? = inconclusive; · = no result shown; ! = a repeat was not active; [ ] = another dose, or the depositor's remark. Hits are enriched below; roughly 19% of the tested compounds scored in any of these assays. Calls follow the shape of the dose curve; as a rule, active = well fitted curve in the direction sought with a large enough effect; inconclusive = small, poorly fitted or top-dose-only effect, or another doubt; inactive = no such curve, though single readings can be large; an effect the other way counts as inactive or inconclusive. Unless noted, % is scaled to controls: 0 for no effect and ±100 for the full control effect; potency is read from the fitted curve at half-maximal effect.

SMILES | HT1080NT lethal | KB-V1 cytotox | KB-3-1 tox | TDP1 cell noCPT | TDP1 cell CPT | HT1080 IDH1KD tx
O=C(Cc1cccc(F)c1)NO | 17% | · | · | -15% | -25% | 23%
COc1ccc(-c2nnc(SC(C)C(=O)NCc3ccc4c(c3)OCO4)n2Cc2ccco2)cc1 (configuration not stated) | -1% | i | i | 15µM* | ? | -7%
CCOC(=O)N1CCN(Cc2ccc3c(c2)CN(C(=O)c2ccc4ncccc4c2)CCO3)CC1 | · | · | · | 23µM* | -11%[9.04 µM] | ·
Cc1cccc(NC(=O)Cn2c(=O)c3cccn3c3ccccc32)c1C | · | · | · | -6% | -1% | ·
O=C(O)c1ccc(-n2nncc2-c2ccco2)cc1 | 7% | i | i | -8% | 9% | 18%
COc1ccc(NC(=O)C(NC(=O)/C=C\c2ccc3c(c2)OCO3)c2ccc(C)cc2)cc1 (configuration not stated) | · | i | i | -21% | -9% | ·
CCC1CCCCN1CCCNC(=O)C1CCC(CNS(=O)(=O)c2c(C)cc(C)cc2C)CC1 (configuration not stated) | ? | ? | i | ? | 29µM* | ?
CN(C)CCNC(=O)c1ccc(COc2ccc(Cl)cc2Cl)cc1 | 10µM* | 18µM* | ? | 18µM* | ? | ?
COc1cc(C=O)c(-c2c(C=O)cc(OC)c3c2OCO3)c2c1OCO2 | -5% | ? | i | 12µM* | ? | -15%
CC1=C(C(=O)Nc2ccccc2C)C(c2cccs2)n2nc(SCc3ccccc3)nc2N1 (configuration not stated) | · | i | i | 21µM* | 21µM* | ·
CCCc1nc2oc3ccccc3c(=O)c2c(=O)n1CCCOC | -3% | i | i | -14% | 9% | -2%
S=C(NCCN1CCOCC1)N/N=C/c1cccs1 | 3% | i | i | 4.1µM* | 18µM* | 16%
CCC(=O)N1c2ccccc2CC1C(=O)NCCc1ccccc1 (configuration not stated) | · | i | i | 8% | -13% | ·
O=C(Nc1ccn(Cc2ccc(Cl)cc2)n1)c1ccc2c(c1)OCO2 | -27% | i | i | -7% | -22% | -4%
C(=C\c1cccs1)/c1ccccn1 | · | i | ? | 0% | 0% | ·
COc1cc(/C=N/Nc2snc(SC)c2C#N)cc(OC)c1OC | ? | i | ? | 1.8µM* | ? | 4.6µM*
O=c1[nH]cnc2c1ncn2C1OC(CO)C(O)C1O (configuration not stated) | 0% | i | i | 0.82µM*! | 0.58µM*! | 3%
O=C(COc1cccnc1[N+](=O)[O-])N1CCc2ccccc21 | 3% | i | i | -2% | -12% | 20%
CCN1CCN(Cc2ccc(NC(=O)c3cc(NC(=O)c4nccnc4N)cc(OC)c3)cc2C(F)(F)F)CC1 | -21% | i | i | ? | ? | -5%
CCN(Cc1ccccc1)C(=O)Cn1c(=O)n(-c2ccc(C)c(C)c2)c(=O)c2c(C)c(C)sc21 | · | ? | i | ? | 21µM* | ·
CCOc1ccc(CC(=O)NCCc2csc(-c3ccc(Cl)cc3)n2)cc1 | · | i | i | 16µM* | ? | ·
CCOc1ccc2nnnn2n1 | 11% | ? | i | 6% | 0% | 6%
Cc1ccc(C)c(N2CCN(C(=O)c3ccc4c(Cl)c5c(nc4c3)CCCC5)CC2)c1 | · | i | i | ? | 16µM* | ·
CC(=O)c1ccc(NS(=O)(=O)c2cc3c(cc2C)N(C)CCO3)cc1 | ? | i | i | ? | 10µM* | 16µM*
O=c1sc2ccccc2n1Cc1ccccc1 | 1% | i | i | -2% | -5% | 0%
SMILES | HT1080NT lethal | KB-V1 cytotox | KB-3-1 tox | TDP1 cell noCPT | TDP1 cell CPT | HT1080 IDH1KD tx
O=C1C(Cc2ccccc2)Nc2ncnc(N3CCc4ccccc4C3)c2N1Cc1ccc(Cl)cc1 (configuration not stated) | ? | 26µM* | i | ? | ? | ?
CN1C[C@@H](CO)O[C@@H](n2cnc3c(N4CCOCC4)ncnc32)C1 | 27% | i | i | -3% | -18% | 8%
Cc1cc2c(cc1S(=O)(=O)Nc1ccc(C(C)C)cc1)OCCN2C | · | i | i | 16µM* | ? | ·
COC(C[C@@H]1O[C@H]1[C@H](O)COCc1ccccc1)OC | 17% | i | i | 0% | -6% | 0%
Fc1ccccc1Cn1cc(C(=S)N2CCOCC2)c2ccccc21 | -8% | ? | i | 16µM* | ? | 3%
CC(C)CNC(=O)C1(C)CCCN1C(=O)c1cc2ccccc2s1 (configuration not stated) | -3% | i | i | -23% | -29% | 6%
CSc1nnc(-c2ccccc2N=Cc2c(C)[nH]n(-c3ccc4ccccc4c3)c2=O)c(=O)[nH]1 | ? | i | i | ? | 21µM* | ?
Cc1ccc(-n2nnc(-c3nccn3C)n2)cc1 | ? | i | ? | 21µM* | 23µM* | ?
COc1ccccc1CNC(=O)CSc1nc(=O)[nH]c2c1CCC2 | · | · | · | 5% | 8% | ·
CCC(c1nnnn1C(C)(C)CC)N(CCCO)Cc1cc2cc(C)cc(C)c2[nH]c1=O (configuration not stated) | -7% | i | i | 21µM* | ? | -17%

Screens from PubChem.
